Test results published in PubChem BioAssay (NCI).
Where “and” joins values, the source holds several entries; their conditions need not be identical. Identical values can stand only once. About 83,000 compounds went through this panel and 20% of them were active in at least one assay; those are over-represented in the sample as a whole.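 Compound tested at a single concentration for 48 hours in 96-well plates; a percent growth value below 10 was scored as active.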 Calls of active or inactive are those of the source.

Tests used:
Experiment in all cases: NCI-60 one-dose screen, 48 h (100 = growth as untreated, 0 = no growth, -100 = all killed)
NCI-H23 lung = conditions: 10 µM unless noted
NCI-H226 lung = conditions: 10 µM unless noted
NCI-H322M lung = conditions: 10 µM unless noted
HOP-62 NSCLC = conditions: 10 µM unless noted
NCI-H460 lung = conditions: 10 µM unless noted
HOP-92 NSCLC = conditions: 10 µM
NCI-H522 lung = conditions: 10 µM
A549/ATCC NSCLC = conditions: 10 µM unless noted
786-0 renal = conditions: 10 µM unless noted
COLO 205 colon = conditions: 10 µM unless noted
DU-145 prostate = conditions: 10 µM unless noted
K-562 leukemia = conditions: 10 µM unless noted
MALME-3M melanoma = conditions: 10 µM unless noted
MDA-MB-231 breast = conditions: 10 µM unless noted
RXF 393 renal = conditions: 10 µM unless noted
SF-268 CNS = conditions: 10 µM unless noted
SF-295 CNS = conditions: 10 µM unless noted
SF-539 CNS = conditions: 10 µM unless noted
UACC-257 melanoma = conditions: 10 µM unless noted
M14 melanoma = conditions: 10 µM unless noted

Row | Compound | growth (NCI-H23 lung) | growth (NCI-H226 lung) | growth (NCI-H322M lung) | growth (HOP-62 NSCLC) | growth (NCI-H460 lung) | growth (HOP-92 NSCLC) | growth (NCI-H522 lung) | growth (A549/ATCC NSCLC) | growth (786-0 renal) | growth (COLO 205 colon) | growth (DU-145 prostate) | growth (K-562 leukemia) | growth (MALME-3M melanoma) | growth (MDA-MB-231 breast) | growth (RXF 393 renal) | growth (SF-268 CNS) | growth (SF-295 CNS) | growth (SF-539 CNS) | growth (UACC-257 melanoma) | growth (M14 melanoma)
1 | NC(Cc1c[nH]c2ccccc12)C(=O)O (stereo unspecified) | 106% (inactive) and 108% (inactive) | 90.6% (inactive) and 103% (inactive) | 98.8% (inactive) and 111% (inactive) | 64.3% (inactive) and 96.3% (inactive) | 105% (inactive) and 101% (inactive) | 75.5% (inactive) | 86% (inactive) and 93.1% (inactive) | 113% (inactive) and 97.8% (inactive) | 69.5% (inactive) and 99.7% (inactive) | 117% (inactive) and 103% (inactive) | 103% (inactive) and 113% (inactive) | 136% (inactive) and 101% (inactive) | 118% (inactive) and 96.3% (inactive) | 104% (inactive) and 97.1% (inactive) | 91.4% (inactive) and 103% (inactive) | 105% (inactive) and 101% (inactive) | 99.4% (inactive) and 102% (inactive) | 93.8% (inactive) and 96.8% (inactive) | 66.9% (inactive) and 94% (inactive) | 93.2% (inactive) and 98.4% (inactive)
2 | Nc1cc(N)c(N)cc1N | -66% (active) | 93.9% (inactive) | 107% (inactive) | 58.3% (inactive) | 96.8% (inactive) | 115% (inactive) | -80.9% (active) | 88.1% (inactive) | 51.7% (inactive) | 95.7% (inactive) | 109% (inactive) | 9.58% (active) | 62% (inactive) | 89.6% (inactive) | 51.3% (inactive) | 74.2% (inactive) | 87.8% (inactive) | -3.2% (active) | -46.4% (active) | –
3 | CCCCCCCCCCCCCCCc1ccc(N)c(OC2OC(CO)C(O)C(O)C2O)c1 (stereo unspecified) | 80.9% (inactive) | 96.4% (inactive) | 77.1% (inactive) | 73.9% (inactive) | 102% (inactive) | 82% (inactive) | -63.5% (active) | 86% (inactive) | 81.7% (inactive) | – | 119% (inactive) | 83.4% (inactive) | 22.5% (inactive) | 70% (inactive) | – | 99% (inactive) | 92.2% (inactive) | 93.4% (inactive) | 51.5% (inactive) | 82.5% (inactive)
4 | CC(C)NCC(O)c1ccc(O)c(O)c1 (stereo unspecified) | 98.6% (inactive) and 68.3% (inactive) and 98.2% (inactive) | 88.4% (inactive) and 114% (inactive) and 98.8% (inactive) | 92.1% (inactive) and 96.7% (inactive) and 106% (inactive) | 97.9% (inactive) and 90.6% (inactive) and 86.7% (inactive) | 108% (inactive) and 101% (inactive) and 105% (inactive) | – | 82.4% (inactive) and 140% (inactive) | 106% (inactive) and 119% (inactive) and 103% (inactive) | 94.9% (inactive) and 90.6% (inactive) and 99.7% (inactive) | 107% (inactive) and 114% (inactive) and 104% (inactive) | 110% (inactive) and 119% (inactive) and 103% (inactive) | 112% (inactive) and 101% (inactive) | 101% (inactive) and 88.7% (inactive) and 141% (inactive) | 84% (inactive) and 78.9% (inactive) and 85.1% (inactive) | 103% (inactive) and 105% (inactive) | 102% (inactive) and 106% (inactive) and 86.6% (inactive) | 108% (inactive) and 110% (inactive) and 105% (inactive) | 95.9% (inactive) and 87.7% (inactive) and 85.6% (inactive) | 109% (inactive) and 102% (inactive) | 98.1% (inactive) and 96.8% (inactive) and 113% (inactive)
5 | CN1CNC(=O)NC1 | 106% (inactive) and 99.9% (inactive) | 98.4% (inactive) and 86.1% (inactive) | 120% (inactive) and 92.3% (inactive) | 108% (inactive) and 103% (inactive) | 103% (inactive) and 108% (inactive) | 94.1% (inactive) and 95.6% (inactive) | 91.2% (inactive) and 90% (inactive) | – | 108% (inactive) and 112% (inactive) | 110% (inactive) and 121% (inactive) | 118% (inactive) and 106% (inactive) | 112% (inactive) and 86% (inactive) | 120% (inactive) and 96% (inactive) | 119% (inactive) and 102% (inactive) | 102% (inactive) and 106% (inactive) | 111% (inactive) and 103% (inactive) | 96.5% (inactive) and 104% (inactive) | 111% (inactive) and 98.4% (inactive) | 111% (inactive) and 86.9% (inactive) | 97.2% (inactive) and 106% (inactive)
6 | Nc1nc(N)c2[nH]cnc2n1 | 88.6% (inactive) | 102% (inactive) | 111% (inactive) | 88.7% (inactive) | 96.2% (inactive) | 78.5% (inactive) | 50.6% (inactive) | – | 91.8% (inactive) | 97.6% (inactive) | 73.1% (inactive) | 76.5% (inactive) | 125% (inactive) | 99.3% (inactive) | – | 83.8% (inactive) | 84.7% (inactive) | 92.8% (inactive) | 56.1% (inactive) | 88.2% (inactive)
7 | CCCCCCCCCCCCCCCCC(C(=O)O)C(O)(CC(=O)O)C(=O)O (stereo unspecified) | 105% (inactive) and -38.2% (active) | 107% (inactive) and -23.4% (active) | 120% (inactive) and 20% (inactive) | 102% (inactive) and -2.31% (active) | 105% (inactive) and 4.08% (active) | 112% (inactive) and -1.67% (active) | 90% (inactive) and -32.5% (active) | – | 99.7% (inactive) and 0.749% (active) | 114% (inactive) and -53.4% (active) | 124% (inactive) and -1.43% (active) | 90.9% (inactive) and 1.15% (active) | 108% (inactive) and -8.6% (active) | 126% (inactive) and 14.1% (inactive) | 98.4% (inactive) and 9.56% (active) | 116% (inactive) and 10% (inactive) | 15.4% (inactive) | 109% (inactive) and -20.3% (active) | 115% (inactive) and 18.2% (inactive) | 102% (inactive) and -34.8% (active)
8 | Cc1cc(-c2cc(C)c(O)c(C)c2)cc(C)c1O | 87.3% (inactive) | 96.2% (inactive) | 93.7% (inactive) | 73.9% (inactive) | 102% (inactive) | 77.1% (inactive) | 63.3% (inactive) | – | – | 115% (inactive) | 104% (inactive) | 31.9% (inactive) | 75% (inactive) | 75.6% (inactive) | 63.5% (inactive) | 92.9% (inactive) | 86.1% (inactive) | 84.9% (inactive) | 92% (inactive) | 71.6% (inactive)
9 | O=C1OC(c2ccccc2)=N/C1=C\c1ccccc1 | 99.8% (inactive) | 90.9% (inactive) | 96.2% (inactive) | 99.6% (inactive) | 103% (inactive) | – | 108% (inactive) | 95.6% (inactive) | 95.9% (inactive) | 113% (inactive) | 113% (inactive) | 104% (inactive) | 86.4% (inactive) | 111% (inactive) | 106% (inactive) | 103% (inactive) | 99% (inactive) | 99.5% (inactive) | 96.5% (inactive) | 100% (inactive)
10 | O=CN1CCCCC1 | 91.5% (inactive) | 105% (inactive) | 99.4% (inactive) | 102% (inactive) | 112% (inactive) | – | 104% (inactive) | 122% (inactive) | 102% (inactive) | 136% (inactive) | 114% (inactive) | 104% (inactive) | 103% (inactive) | 104% (inactive) | – | 105% (inactive) | 97.8% (inactive) | 99.8% (inactive) | 104% (inactive) | 121% (inactive)
11 | CN(C)c1ccc(/C=C\C(=O)c2ccccc2)cc1 | 98.4% (inactive) and 91% (inactive) and 97.5% (inactive) | 92.6% (inactive) and 98.6% (inactive) and 101% (inactive) | 97.2% (inactive) and 103% (inactive) and 88.5% (inactive) | 102% (inactive) and 101% (inactive) | 102% (inactive) and 99.8% (inactive) and 104% (inactive) | – | 64.3% (inactive) and 60.4% (inactive) and 52.7% (inactive) | 67% (inactive) and 79.8% (inactive) and 82.4% (inactive) | 90.9% (inactive) and 89.7% (inactive) and 80.8% (inactive) | 104% (inactive) and 99.2% (inactive) | 86.8% (inactive) and 89.2% (inactive) and 79.1% (inactive) | 15.3% (inactive) and 26.7% (inactive) and 42.6% (inactive) | 87.5% (inactive) and 84.4% (inactive) and 83% (inactive) | 104% (inactive) and 84.4% (inactive) and 105% (inactive) | 92.4% (inactive) and 102% (inactive) | 92.4% (inactive) and 90% (inactive) and 85.2% (inactive) | 66.3% (inactive) and 91.5% (inactive) and 98% (inactive) | 88% (inactive) and 95.7% (inactive) and 94.4% (inactive) | 83.8% (inactive) and 92.7% (inactive) and 98.1% (inactive) | 89.7% (inactive) and 79.2% (inactive) and 72.5% (inactive)
